Screening results as filed in PubChem BioAssay.
In the library only some 4.6% were active in any assay of this set; here they are far more common.
D1 agonist – human D1 receptor agonism | P21728 | hit rate 1% among 360,000 | AID 504660 | activation, % at 2 µM | HEK293 T-REx D1 cells, calcium flux, agonist mode; also: 0% is about no effect
Target sequence (P21728 whole entry, looked up): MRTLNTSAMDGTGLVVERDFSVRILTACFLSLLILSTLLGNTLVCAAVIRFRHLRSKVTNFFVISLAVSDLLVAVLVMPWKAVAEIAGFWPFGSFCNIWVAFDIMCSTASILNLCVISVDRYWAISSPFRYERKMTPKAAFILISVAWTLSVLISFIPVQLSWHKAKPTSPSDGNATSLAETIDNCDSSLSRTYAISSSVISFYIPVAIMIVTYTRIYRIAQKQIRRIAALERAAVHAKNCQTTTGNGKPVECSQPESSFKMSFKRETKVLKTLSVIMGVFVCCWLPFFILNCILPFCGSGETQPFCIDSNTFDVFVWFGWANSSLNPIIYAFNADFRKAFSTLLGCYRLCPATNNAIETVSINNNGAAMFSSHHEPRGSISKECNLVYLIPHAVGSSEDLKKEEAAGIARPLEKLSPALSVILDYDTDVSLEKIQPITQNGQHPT
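Agonism was scored from calcium flux recorded over 180 s (1 read/s) after pintool compound addition, following a 10-cycle baseline. Cells were inducible force-coupled HEK293 TREx D1, plated overnight at 30 C and loaded with no-wash calcium dye.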
D1 potentiator – enhances dopamine response at the human D1 receptor; P21728; HEK293 TREx D1 cells, calcium flux, dopamine EC20 potentiation; potentiation, % at 10 µM; hit rate 0.036% among 360,000; in the data active = potentiation above about 30%; also: 0% is about no effect
TRHR enhancer – allosteric enhancers of human TRH receptor. enhancement, % at 2 µM. TRHR cells, fluo-8 calcium fluorescence, EC20 TRH enhancement. hit rate 0.66% among 360,000; in the data active = enhancement above about 30%; also: 0% is about no effect
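Enhancer read-out: after compound pinning and an initial kinetic agonist-mode read, an EC20 of TRH (10 nM final) was injected and fluo-8 calcium signal (Ex 480/Em 530) followed at 1 s/cycle for 100 cycles in TRHR-expressing cells.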
TRHR agonist – agonists of human TRH receptor. P34981. TRHR cells, calcium flux fluo-8, FDSS agonist mode. activation, % at 2 µM. hit rate 0.18% among 360,000. AID 493084; also: 0% is about no effect
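In this calcium-flux screen, cells bearing human TRHR are dye-loaded with fluo-8, baselined for 10 cycles, then exposed to library compounds; positive kinetic calcium responses during the agonist phase mark hits, with TRH as control.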
D1 antagonist – blocks dopamine activation of the human D1 receptor; P21728; activity change, negative = inhibition, % at 10 µM; HEK293 TREx D1 cells, calcium flux, dopamine EC80; active compounds read low; hit rate 3.2% among 360,000; in the data active = activity change below about -30%; also: % is scaled to controls: 0 for no effect and ±100 for the full control effect
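Cells carrying a force-coupled, tetracycline-inducible human D1 receptor report calcium flux. Each well gets a 10 s baseline, compound with 180 s monitoring, then an EC80 dopamine stimulus with a second 180 s kinetic read.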
An asterisk follows results filed as active; x = no result shown. Rule as the data show it, unless noted: active = activation above about 30%; inactive = the rest.

SMILES	D1 agonist	D1 potentiator	TRHR enhancer	TRHR agonist	D1 antagonist
Clc1ccc2c(c1)C(N1CCNCC1)Cc1ccccc1S2 (stereo not given)	9	-28	2	2	-86*
COC(=O)C(O)(CC(=O)Nc1ccc(OC(F)(F)F)cc1)C(F)(F)F (stereo not given)	5	4	1	1	-8
Cc1ccc(C)c(OCC(O)CN2CCC(Cc3ccccc3)CC2)c1 (stereo not given)	47*	-18	-4	2	-78*
O=C(CCNC(=O)Cn1ccc2ccccc2c1=O)NCCCN1CCN(c2ccccc2F)CC1	2	-16	-3	-1	-68*
CC1CCN(c2oc(-c3ccc(COc4ccccc4)o3)nc2C#N)CC1	1	-1	-2	0	7
CC(/C=C/c1ccc2c(c1)OCO2)=N\NC(=O)c1cccc([N+](=O)[O-])c1	0	1	2	-1	4
O=c1c(-c2ccc(F)cc2)coc2c3c(ccc12)OCCO3	0	6	-1	0	11
Cc1ccccc1CNC(=O)C(=O)NCC(c1ccco1)S(=O)(=O)c1ccc(F)cc1 (stereo not given)	7	-1	-4	0	x
CC(C)Oc1ccc(C(=O)NCc2cccnc2)cc1	1	-4	-6	-1	-14
COc1ccc(CCNC(=O)c2c(N)no[n+]2[O-])cc1OC	0	-5	-3	0	-31*
COC(=O)c1ccc(-n2c(/C=C\c3cccc(Br)c3)nc3ccccc3c2=O)cc1	4	-2	0	0	-32*
COC(=O)c1ccc(NC(=O)CSc2nc(C)cc(C)c2C(=O)Nc2ccccc2)cc1	28	-1	-10	1	-1
CCc1noc(C)c1C(=O)N1CCN(S(=O)(=O)c2ccc(C)cc2)CC1	1	-1	-3	0	-15
CC(=O)c1ccc(S(=O)(=O)N2CCN(C(=O)CSc3ccc(C)c(C)c3)CC2)cc1	10	-8	-2	-2	-34*
COc1ccc2[nH]c(=O)c(CN(Cc3cccs3)C(=S)Nc3cccc(C)c3)cc2c1	4	-6	-9	-1	-32*
COc1ccccc1NC(=O)C1CCCN(C(=O)Nc2ccc(F)cc2)C1 (stereo not given)	0	1	-1	0	-81*
COc1ccccc1N1CCN(S(=O)(=O)/C=C/c2ccccc2)CC1	1	-2	-8	0	-37*
CCN(CC)c1nc2ccccc2c(N)c1-c1ccccc1	22	-14	13	-1	-33*
Cc1ccc(S(=O)c2ccc(NC(=O)C3CC3)cc2C#N)cc1 (stereo not given)	25	-9	0	1	-31*
N#C/C(=C\c1ccc(N2CCOCC2)c([N+](=O)[O-])c1)c1nc2ccccc2[nH]1	1	-7	-5	0	-26
CC(C)CCNC(=O)c1ccccc1SCC(=O)NC1CCCCCCC1	0	-4	-10	-2	-22
CCN(CC(=O)Nc1ccc(NC(C)=O)cc1)C(=O)CCN1C(=O)C2CC=CCC2C1=O (stereo not given)	3	-5	10	0	-44*
Cc1cc2c(s1)c1cnn(Cc3cc(C(F)(F)F)cc(Cl)c3F)c(=O)c1n2C	6	-5	6	2	-35*
COC(=O)Cc1ccc(OC(=O)c2cccc(S(=O)(=O)N3CCN(C)CC3)c2)cc1	7	3	3	1	0
O=C(Nc1ccc(O)cc1)N1CCOCC1	5	-2	-2	1	-39*
SMILES	D1 agonist	D1 potentiator	TRHR enhancer	TRHR agonist	D1 antagonist
CCc1ccc(-n2c(=O)c3cccnc3n2CC(=O)Nc2ccccc2C(F)(F)F)cc1	11	-6	-1	1	-44*
CCOC(=O)N1CCN(S(=O)(=O)c2ccc(OC)c(Cl)c2)CC1	4	-6	-1	1	-31*
COC(=O)c1cn(CC(=O)N2CCCCCC2)c2ccccc12	10	7	0	-1	-1
c1ccc(-c2ccccc2OCCN2CCCC2)cc1	7	-12	3	1	-19
COC(=O)c1ccc(CN2C(=O)c3ccccc3C2=O)cc1	1	2	-7	-1	4
CCc1ccccc1NC(=O)N1CCC(CN2CCc3ccccc3C2)CC1	5	3	2	0	-4
COc1ccc(N2CCN(Cc3nc4ccccc4c(=O)[nH]3)CC2)cc1	2	-6	-4	-1	-8
O=C(Nc1ccc(F)cc1)NC1CCCCCCC1	12	4	-4	1	-35*
CN1CCN(C(=O)C2=C[C@H](c3coc4ccccc4c3=O)C[C@H](OCc3ccc(CO)cc3)O2)CC1	-3	34*	-8	0	-20
Cc1cc(C)cc(OCC(=O)N(Cc2cccs2)c2ccc(Cl)cc2)c1	33*	1	0	1	10
O=C(NNC(=S)Nc1ccccc1C(F)(F)F)C1CC1	1	-6	-2	-1	-37*
COc1ccc(CCCc2nnc(SCC(=O)Nc3ccc(F)cc3)o2)cc1C	1	-5	3	-1	-50*
COC(=O)c1ccc(C2NC(=O)c3ccccc3O2)cc1 (stereo not given)	1	-4	-1	1	-8
CC(=O)Nc1ccccc1-c1nc2ccccc2n(C(C)C(=O)c2ccc(C)c(C)c2)c1=O (stereo not given)	51*	-1	-5	-1	-3
COCCN(C(=O)C1=COCCO1)c1c(N)n(Cc2ccccc2)c(=O)[nH]c1=O	1	-5	-1	0	-5
CCC(=NCCc1c(C)[nH]c2ccccc12)C1=C(O)CC(c2ccccc2)CC1=O (stereo not given)	2	0	-4	0	25
COc1ccc(CNC(=O)Nc2cn(CC(C)C)c(=O)c3ccccc23)c(OC)c1	2	0	-3	0	-4
Cc1ccc(C(=O)COC(=O)CCN2C(=O)C3C4CCC(C4)C3C2=O)cc1[N+](=O)[O-] (stereo not given)	21	-5	0	0	-42*
Cc1cccc(N2CCN(C(=S)NC3CCCCC3)CC2)c1C	6	-4	-5	4	-33*
O=C(NCc1ccccn1)c1n[nH]c2ccccc12	2	0	39*	0	0
COc1ccc(Cl)cc1NC(=O)CSc1nc2sccc2c(=O)[nH]1	1	10	4	-1	6
COc1ccc(C(=O)Nc2ccc(NC(=O)CSc3nnc(-c4ccncc4)n3C)cc2)cc1	3	0	3	1	8
O=C(Nc1ncc(Cc2ccc(Cl)cc2Cl)s1)c1ccc([N+](=O)[O-])cc1	16	-3	10	2	7
Cc1cccc(NC(=O)CN(C)S(=O)(=O)c2ccc3c(c2)CCC(=O)N3)c1C	-1	-5	-1	0	-5
CC1(C(=O)N2CCC(CO)(Cc3cccc(C(F)(F)F)c3)CC2)CC1	0	-3	1	1	27
